Experimental data taken from article PMC12431657, “Discovery and mechanistic insights of dibenzoylmethane as a broad spectrum inhibitor of coronavirus” (PLOS Pathogens, 2025).
Structures can show the parent of a compound that is named as a salt. Where two headings read alike, the source gives them in different places. About 60 (2%) of roughly 3,300 compounds showed an effect of 50% or more. The full list was thinned out, with strong results kept by preference.

Test system: HCoV-OC43
Parameters: species or system RD; HTS, protection from HCoV-OC43 induced cell death, luminescent cell viability (CellCounting-Lite 2.0), inhibition rate
Details: 24 h post infection, 1 h compound pre-incubation, 10 µM, inhibitor

With `COc1ccc(-c2oc3c(CC=C(C)C)c(O)cc(O)c3c(=O)c2O[C@@H]2O[C@@H](C)[C@H](O)[C@@H](O)[C@H]2O)cc1` [Baohuoside I] the “OC43 Inhibition rate” value was 70.2%.

`O=C(CC(=O)c1ccccc1)c1ccccc1` [DBM, dibenzoylmethane] was tested, and the “OC43 Inhibition rate” value was 102.9%.

With `C[C@@H]1[C@H](O)[C@@H](C)/C=C/C=C/C=C/C=C/C=C/C=C/C=C/[C@H](O[C@@H]2O[C@H](C)[C@@H](O)[C@H](N)[C@@H]2O)C[C@@H]2O[C@](O)(C[C@@H](O)C[C@@H](O)[C@H](O)CC[C@@H](O)C[C@@H](O)CC(=O)O[C@H]1C)C[C@H](O)[C@H]2C(=O)O` [amphotericin B] the “OC43 Inhibition rate” value was 103.7%.

`CCC/C=C1\OC(=O)C2=C1CC[C@@H](O)[C@H]2O` [Senkyunolide H] was tested, and the “OC43 Inhibition rate” value was -0.5%.

With `COc1ccc([C@H]2OC[C@H]3[C@@H]2CO[C@@H]3c2ccc(OC)c(OC)c2)cc1OC` [Pinoresinol dimethyl ether] the “OC43 Inhibition rate” value (OC43 Inhibition rate, 24 h) was 1.1%.

With `O=c1c(-c2ccc(O)cc2)coc2cc(O)cc(O)c12` [Genistein] the “OC43 Inhibition rate” value was 6.8%.

For `CC(C)=CCc1c(O)cc(O)c2c(=O)cc(-c3ccc(O)cc3)oc12` [Licoflavone C], the “OC43 Inhibition rate” value was 7.3%.

In the case of `CC(=O)O[C@@H]1CC[C@@]2(C)[C@@H](CC[C@]3(C)[C@@H]2CC=C2[C@@H]4[C@@H](C)[C@H](C)CC[C@]4(C)CC[C@]23C)[C@@]1(C)C(=O)O` [3-Acetyl-beta-boswellic acid], the “OC43 Inhibition rate” value was 66.7%.

For `CC1(C)[C@H](OC(=O)c2ccccc2)CC[C@]2(C)C3=CC[C@@]4(C)[C@@H]5C[C@](C)(COC(=O)c6ccccc6)CC[C@]5(C)CC[C@]4(C)C3=CC[C@@H]12` [3,29-O-Dibenzoyloxykarounidiol], the “OC43 Inhibition rate” value was -4.4%.

In the case of `CCC/C=C\C=C\CCCCCCCCCO` [Bombykol], the “OC43 Inhibition rate” value was 1.1%.

`CC(=O)c1cc2c(CO)cc(O)cc2oc1=O` [Armillarisin A] was tested, and the “OC43 Inhibition rate” value was -0.4%.

With `O=C(O)[C@H](O)[C@H](O)[C@@H](O)[C@H](O)[C@H](O)CO` [NSC 42196] the “OC43 Inhibition rate” value was 3.4%.

In the case of `Nc1ncnc2c1ncn2[C@@H]1O[C@H](CO)C[C@H]1O` [Cordycepin], the “OC43 Inhibition rate” value was -0.3%.

With `CC(=O)NCCCC[C@H](N)C(=O)O` [Nepsilon-Acetyl-L-lysine] the “OC43 Inhibition rate” value was -0.2%.

In the case of `C[C@@H]1C/C=C/C=C/C=C/C=C/[C@H](O[C@@H]2O[C@H](C)[C@@H](O)[C@H](N)[C@@H]2O)C[C@@H]2O[C@](O)(C[C@@H](O)C[C@H]3O[C@@H]3/C=C/C(=O)O1)C[C@H](O)[C@H]2C(=O)O` [Natamycin], the “OC43 Inhibition rate” value was -0.1%.

For `CC1=CC(=O)C(C(C)C)CC1` (centres unmarked) [Piperitone], the “OC43 Inhibition rate” value was -0.8%.

In the case of `CC(C)=CCc1c(-c2ccc(O)cc2O)oc2c(CC=C(C)C)c(O)cc(O)c2c1=O` [Mulberrin], the “OC43 Inhibition rate” value was 51.7%.

With `CC(C)=CCc1cc(-c2coc3cc(O)cc(O)c3c2=O)cc(O)c1O` [Glycyrrhisoflavone] the “OC43 Inhibition rate” value was 2.1%.

In the case of `Nc1ncnc2c1ncn2[C@H]1C[C@H](O)[C@@H](CO)O1` [2'-Deoxyadenosine monohydrate], the “OC43 Inhibition rate” value (OC43 Inhibition rate, 24 h) was -2.3%.

For `Cn1cc(C(=O)O)ccc1=O` [1-Methyl-6-oxo-1,6-dihydropyridine-3-carboxylic acid], the “OC43 Inhibition rate” value was 0.2%.

In the case of `COc1ccc(-c2oc3c(CC=C(C)C)c(O[C@@H]4O[C@H](CO)[C@@H](O)[C@H](O)[C@H]4O)cc(O)c3c(=O)c2O[C@@H]2O[C@@H](C)[C@H](O)[C@@H](O)[C@H]2O[C@@H]2OC[C@@H](O)[C@H](O)[C@H]2O)cc1` [Epimedin B], the “OC43 Inhibition rate” value was 1%.

In the case of `C=C[C@H]1CN2CC[C@@]3(C(=O)Nc4ccccc43)[C@@H]2C[C@@H]1/C(=C\OC)C(=O)OC` [Isocorynoxeine], the “OC43 Inhibition rate” value was -0.3%.

With `C=C1C[C@@]23CC[C@H]4[C@@](C)(CCC[C@@]4(C)C(=O)O[C@@H]4O[C@H](CO)[C@@H](O)[C@H](O)[C@H]4O[C@@H]4O[C@H](CO)[C@@H](O)[C@H](O)[C@H]4O)[C@@H]2CC[C@]1(O[C@@H]1O[C@H](CO)[C@@H](O)[C@H](O[C@@H]2O[C@H](CO)[C@@H](O)[C@H](O)[C@H]2O)[C@H]1O[C@@H]1O[C@H](CO)[C@@H](O)[C@H](O)[C@H]1O)C3` [Rebaudioside D] the “OC43 Inhibition rate” value was 1.1%.

With `Cn1cnc2c(ncn2[C@@H]2O[C@H](CO)[C@@H](O)[C@H]2O)c1=O` [1-Methylinosine] the “OC43 Inhibition rate” value was 0.1%.

`CC(C)=CCc1cc(-c2coc3cc(O)ccc3c2=O)ccc1O` [Neobavaisoflavone] was tested, and the “OC43 Inhibition rate” value was 18.1%.

For `CC(C)=CCc1c(O)ccc(-c2coc3cc(O)cc(O)c3c2=O)c1O` [Licoisoflavone A], the “OC43 Inhibition rate” value was 59.7%.

For `COc1ccc(-c2oc3c(CC=C(C)C)c(O)cc(O)c3c(=O)c2O)cc1` [Icaritin], the “OC43 Inhibition rate” value was 0.1%.

For `CC(=O)O[C@@H]1CC[C@@]2(C)[C@@H](CC[C@]3(C)[C@@H]2[C@H](O)C=C2[C@@H]4[C@@H](C)[C@H](C)CC[C@]4(C)CC[C@]23C)[C@@]1(C)C(=O)O` [3-O-Acetyl-11-hydroxy-beta-boswellic acid], the “OC43 Inhibition rate” value was 15.2%.

With `CCC/C=C1\OC(=O)C2=C1CC[C@H]1[C@H]3C=C4C(=O)O/C(=C\CCC)[C@@]4(CC3)[C@@H]21` [Levistolide A] the “OC43 Inhibition rate” value was 77.4%.

With `CC(=O)O[C@@]12CO[C@@H]1C[C@H](O)[C@@]1(C)C(=O)[C@H](O)C3=C(C)[C@@H](OC(=O)[C@H](O)[C@@H](NC(=O)c4ccccc4)c4ccccc4)C[C@@](O)([C@@H](OC(=O)c4ccccc4)[C@H]21)C3(C)C` [10-Deacetyltaxol] the “OC43 Inhibition rate” value was 0.2%.

`Oc1cc(O)cc(/C=C/c2c(O)cccc2O)c1` [Gnetol] was tested, and the “OC43 Inhibition rate” value was -1%.

With `CC(C)=CCC[C@](C)(O)[C@@H]1CC=C(C)CC1` [Levomenol] the “OC43 Inhibition rate” value (OC43 Inhibition rate, 24 h) was -0.7%.

`C[C@H]1[C@H](C)CC[C@]2(C)CC[C@]3(C)C(=CC[C@@H]4[C@@]5(C)CC[C@@H](O)[C@](C)(C(=O)O)[C@@H]5CC[C@]43C)[C@H]12` [β-Boswellic acid] was tested, and the “OC43 Inhibition rate” value was -0.2%.

With `CCCCC1OC(=O)C2=CCCCC21` (centres unmarked) [Sedanolide] the “OC43 Inhibition rate” value was -0.1%.

For `CC1(C)CCC[C@]2(C)[C@H]3CCO[C@]3(C)CC[C@@H]12` [Ambroxide], the “OC43 Inhibition rate” value was -0.5%.

In the case of `COC(=O)C1=CO[C@@H](O[C@@H]2O[C@H](CO)[C@@H](O)[C@H](O)[C@H]2O)[C@@H]2[C@@]3(C)O[C@H]3[C@@H](O)[C@]12O` [Sesamoside], the “OC43 Inhibition rate” value was -1.2%.

With `CC(C)=CCc1c(-c2ccc(O)cc2O)oc2c3c(cc(O)c2c1=O)OC(C)(C)C=C3` [Morusin] the “OC43 Inhibition rate” value was 5.8%.

With `C[C@]12CC[C@@H](O)C[C@H]1CC[C@@H]1[C@@H]2[C@@H](O)C[C@@]2(C)[C@H]1CC[C@]2(O)C(=O)CO` [Tetrahydrocortisol] the “OC43 Inhibition rate” value was -0.2%.

For `O=C(c1ccccc1)c1ccccc1` [Benzophenone], the “OC43 Inhibition rate” value was -0.1%.

For `O=C(CCc1ccc(O)c(O)c1)NCCCNCCCCNCCCNC(=O)CCc1ccc(O)c(O)c1` [Kukoamine A], the “OC43 Inhibition rate” value was 2.2%.

In the case of `O=S(=O)(O)CCO` [Isethionic acid sodium salt], the “OC43 Inhibition rate” value was -0.5%.

For `CCC/C=C1\OC(=O)C2=C1CC[C@H](O)[C@H]2O` [Senkyunolide I], the “OC43 Inhibition rate” value was -0.4%.

`C=C1[C@@H](C)[C@H]2[C@H](Cc3ccccc3)NC(=O)[C@]23OC(=O)/C=C/[C@H](O)CCC[C@@H](C)C/C=C/[C@H]3[C@@H]1O` [Cytochalasin B] was tested, and the “OC43 Inhibition rate” value was 63%.

With `COc1ccc(-c2oc3c(CC=C(C)C)c(O)cc(O)c3c(=O)c2O[C@@H]2O[C@@H](C)[C@H](O)[C@@H](O)[C@H]2O[C@@H]2O[C@@H](C)[C@H](O)[C@@H](O)[C@H]2O)cc1` [2''-O-Rhamnosylicariside II] the “OC43 Inhibition rate” value was 0.3%.

With `O=c1cc(-c2ccc(O)cc2)oc2c([C@@H]3O[C@H](CO)[C@@H](O)[C@H](O)[C@H]3O)c(O)c([C@@H]3OC[C@@H](O)[C@H](O)[C@H]3O)c(O)c12` [Vicenin-1] the “OC43 Inhibition rate” value was -1.7%.

In the case of `N[C@H](C(=O)O)[C@@H]1CC(Cl)=NO1` [Acivicin (hydrochloride)], the “OC43 Inhibition rate” value was 61.6%.

With `Nc1ncnc2c1ncn2[C@@H]1C[C@H](CO)[C@@H](O)[C@H]1O` [Aristeromycin] the “OC43 Inhibition rate” value was 53.9%.

With `CCCCCCCCCC(O)CC(=O)O` (centres unmarked) [3-Hydroxydodecanoic acid] the “OC43 Inhibition rate” value was -3.9%.

For `CC(=O)O[C@H]1C[C@@]2(C)[C@@H](C[C@@H](O)[C@H]3[C@@]4(C)CC[C@@H](O)[C@@H](C)[C@@H]4CC[C@@]32C)/C1=C(\CCC=C(C)C)C(=O)O` [Fusidic acid (sodium salt)], the “OC43 Inhibition rate” value was 1.2%.

For `COc1cc([C@H]2Oc3cc([C@H]4Oc5cc(O)cc(O)c5C(=O)[C@@H]4O)ccc3O[C@@H]2CO)ccc1O` [Silibinin], the “OC43 Inhibition rate” value (OC43 Inhibition rate, 24 h) was 1.4%.

With `CC(C)=CCc1c(O)cc(O)c2c(=O)c(O[C@@H]3O[C@@H](C)[C@H](O)[C@@H](O)[C@H]3O)c(-c3ccc(O)cc3)oc12` [IKarisoside A] the “OC43 Inhibition rate” value was 14.9%.

With `COc1nccc(N)n1` [2-O-Methylcytosine] the “OC43 Inhibition rate” value was 0.2%.

With `O=C(O)c1ccccc1` [Benzoic acid] the “OC43 Inhibition rate” value was -0.2%.

In the case of `O=C(O)c1ccc(=O)oc1` [Coumalic acid], the “OC43 Inhibition rate” value was 10.5%.

For `CC(C)=CCc1c(O)cc(O)c2c(=O)c(-c3ccc(O)cc3)coc12` [Lupiwighteone], the “OC43 Inhibition rate” value was 63.3%.

With `C=C1C(=O)O[C@H]2C[C@@H](C)[C@@H]3CCC(=O)[C@@]3(C)[C@@H](OC(C)=O)[C@H]12` [Ergolide] the “OC43 Inhibition rate” value was 10.6%.
